According to PubChem BioAssay (NCATS):
Inconclusive results are not listed. Where a call stands in place of a potency, no number is given. A number with no mark means an inactive call. Calls of active or inactive are those of the source. The call rests on the fitted dose curve; in most records, active means well fitted cell-killing curve with a large enough effect; inconclusive means small, poorly fitted or top-dose-only effect; inactive means flat fitted curve, though single readings scatter. Bridge positions count the residues as written; N and C are the ends. Square brackets hold non-standard residues; d marks the D form. Side chains are listed from the residue outwards. Peptide text beside a SMILES is read from it. * marks the point of attachment. Phg(4-OMe) = COc1ccc([C@H](N)C(=O)O)cc1; d(aIle) = CC[C@H](C)[C@@H](N)C(=O)O; d(aThr) = C[C@@H](O)[C@@H](N)C(=O)O; NMeF = CN[C@@H](Cc1ccccc1)C(=O)O; Isobutyryl = CC(C)C(=O)*

test: KB-8-5-11 Cancer Cell Toxicity qHTS against the NCATS CANVASS Library (AID 1347364); conditions: KB-8-5-11 MDR cells viability, CellTiter-Glo, 72 h; series mostly up to 46.1 µM; further: nearly all actives have a fitted effect of over 75% in size
How it was run: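 Terse: KB-8-5-11, 500 cells/well, 72 hr, 37C/5% CO2, 11-pt titration, CellTiter-Glo readout; confirmatory runs ± 1uM tariquidar in medium.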
Potency means the concentration at half of the fitted maximal effect.

Row | SMILES | Potency
1 | O=C1CC2OCC=C3CN4C5CC3C2[C@@H]2N1c1ccccc1[C@]52C[C@@H]4C1=C[C@H]2C3CC4N(CC[C@@]45c4ccccc4N(C1=O)[C@@H]25)C/C3=C/CO (stereo not given in full) | 18.7 µM (active)
2 | C/C(=C\[C@H](C)C(=O)CCCC1CC(=O)NC(=O)C1)[C@@H]1OC(=O)/C=C/CC/C=C/[C@H](O)[C@@H](O)[C@@H]1C | inactive
3 | C=C1CC[C@@H](O[C@H]2C[C@@](O)([C@H](C)NC(=O)c3[nH]c(C)c(Cl)c3Cl)[C@H](O)[C@@H](C)O2)[C@@H]2C=C[C@H](C)C(/C(O)=C3/C(=O)[C@H](C(C)C)N([C@@H]4O[C@H](C)[C@H](OC(N)=O)[C@H](OC(C)=O)[C@@H]4OC)C3=O)[C@@H]12 (stereo not given in full) | inactive
4 | CC[C@H](C)[C@H]1NC(=O)[C@@H](NC(=O)C(C)C)[C@@H](C)OC(=O)[C@H](COC(=O)CNC(C)=O)NC(=O)[C@@H]([C@@H](C)O)NC(=O)[C@H](Cc2ccccc2)N(C)C(=O)[C@H](c2ccc(OC)cc2)NC1=O (Isobutyryl-T[d(aIle)][Phg(4-OMe)][NMeF][d(aThr)]S([Gly-Ac]); ester 1-C) | inactive
5 | C[n+]1cc2cc(C(N)=O)[nH]c3c(=N)c(Cl)c(N)c1c23 | inactive
6 | C/C1=C/[C@@H](C)[C@H](O)[C@@H](O)/C=C/CC/C=C/C(=O)O[C@@H]1[C@H](C)C(=O)CCCC1CC(=O)NC(=O)C1 | inactive
7 | CC(=O)Oc1cc2c(c(OC(C)=O)c1C1CCc3cc(Cl)c(Cl)n31)C(=O)n1c-2cc(Cl)c1Cl (stereo not given) | 14.8 µM (active)
8 | CC(C)=CC[C@H]1C[C@@]2(CC=C(C)C)C(=O)[C@](CC=C(C)C)(C(=O)C(C(=O)c3ccccc3)=C2O)C1(C)C | 20.9 µM (active)
9 | C=C[C@](Cl)(CBr)CCC=C(C)C | inactive
10 | C=C1CC[C@@H](Br)C(C)(C)[C@]12CC=C(C)C(=O)C2 | inactive
11 | COc1cc2c(cc1OC)[C@@H](c1ccc3c(c1)OCO3)C(C)C(C)C2=O (stereo not given in full) | 18.7 µM (active)
12 | C[C@H]1C=C[C@H]2CCCC[C@@H]2[C@H]1C(=O)[C@H]1CC2=C(C(=O)O)CCN2C1=O | inactive
13 | C/C=C1/CN2C3CC1C1C=CC(=O)N4c5ccccc5[C@@]3(C[C@@H]2C2=C[C@H]3C5CC6N(CC[C@@]67c6ccccc6N(C2=O)[C@@H]37)C/C5=C/C)[C@H]14 (stereo not given in full) | 9.35 µM (active)
14 | Oc1ccc(C2Oc3cc(O)c4c(c3[C@@H]2c2cc(O)cc(O)c2)[C@H]2C(c3ccc(O)cc3)c3c(O)cc5c(c3[C@H]2C4c2ccc(O)cc2)[C@H](c2cc(O)cc(O)c2)C(c2ccc(O)cc2)O5)cc1 (stereo not given in full) | inactive
15 | COc1cc(O)c(C(=O)[C@@H]2[C@H](CC=C(C)C)C(C)=CC[C@H]2c2ccccc2)c(O)c1 | 16.6 µM (active)
16 | COc1cc(/C=C/C(=O)OC[C@@H](Cc2ccc(O)c(OC)c2)[C@@H](COC(=O)/C=C/c2ccc(O)c(OC)c2)Cc2ccc(O)c(OC)c2)ccc1O | 13.2 µM (active)
17 | C=CC(CCCCC)C1C(=O)NC(=O)C1C(=O)C1C2C(C)CC(C(=O)O)CC2CC1(O)C(=O)/C=C/C (stereo not given) | inactive
18 | C[C@]12CCC[C@](C)(C(=O)O)[C@@H]1CC[C@@]1(C)c3cocc3CC[C@H]21 | inactive
19 | COc1c(O)cc2c(c1O)C(=O)c1c(coc1C)C2=O | inactive
20 | CC(C)C[C@@H]1c2c(O)c(C=O)c(O)c(C=O)c2O[C@]2(C)C=C[C@@H](C(C)C)C[C@H]12 | inactive
21 | COc1cc2c(c(O)c1O)C(=O)c1c(coc1C)C2=O | inactive
22 | CO[C@H]1[C@@H](OC(=O)/C(C)=C\[C@@H]2O[C@@H]2[C@H]2O[C@H]2C)[C@H](O)[C@H](OCC23C[C@@H]4[C@H](C)CC[C@H]4C4(C=O)CC2C=C(C(C)C)C34C(=O)O)O[C@@H]1C (stereo not given in full) | inactive

test: SDT Cancer Cell Toxicity qHTS against the NCATS CANVASS Library (AID 1347365); conditions: SDT dog glioma viability, ATP luminescence, 72 h; series mostly up to 46.1 µM; further: nearly all actives have a fitted effect of over 60% in size;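 on activity change, negative = cytotoxicity: SDT canine glioma cells 500 per well in 1536 well plates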
How it was run: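 Cytotoxicity is measured from cellular ATP: compounds in an 11-point concentration series are pinned onto SDT cells, incubated 72 hr at 37C, then CellTiterGlo is added and luminescence read.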

Row | SMILES | Potency | activity change, negative = cytotoxicity
23 | Cc1occ2c1C(=O)c1c(cc(O)c(O)c1O)C2=O | 1.05 µM (active) | –
24 | O=C1CC2OCC=C3CN4C5CC3C2[C@@H]2N1c1ccccc1[C@]52C[C@@H]4C1=C[C@H]2C3CC4N(CC[C@@]45c4ccccc4N(C1=O)[C@@H]25)C/C3=C/CO (stereo not given in full) | 20.9 µM (active) | –
25 | CCC(=O)CCCCC[C@@H]1NC(=O)[C@H]2CCCCN2C(=O)[C@H](C(C)C)NC(=O)[C@H](Cc2cn(OC)c3ccccc23)NC1=O | 7.43 µM (active) | –
26 | C/C(=C\[C@H](C)C(=O)CCCC1CC(=O)NC(=O)C1)[C@@H]1OC(=O)/C=C/CC/C=C/[C@H](O)[C@@H](O)[C@@H]1C | 0.264 µM (active) | –
27 | C=CC(CCCCC)C1C(=O)NC(=O)C1C(=O)C1C(/C=C/C)C=CC2CC(C(=O)O)CC(C)C21 (stereo not given) | inactive | –
28 | C=C1CC[C@@H](O[C@H]2C[C@@](O)([C@H](C)NC(=O)c3[nH]c(C)c(Cl)c3Cl)[C@H](O)[C@@H](C)O2)[C@@H]2C=C[C@H](C)C(/C(O)=C3/C(=O)[C@H](C(C)C)N([C@@H]4O[C@H](C)[C@H](OC(N)=O)[C@H](OC(C)=O)[C@@H]4OC)C3=O)[C@@H]12 (stereo not given in full) | inactive | –
29 | COc1ccc([C@@H]2CC(=O)c3c(cc(O)c(C/C=C(\C)CCC=C(C)C)c3O)O2)cc1 | – | 0.771% [at 9.19 µM]
30 | CC[C@H](C)[C@H]1NC(=O)[C@@H](NC(=O)C(C)C)[C@@H](C)OC(=O)[C@H](COC(=O)CNC(C)=O)NC(=O)[C@@H]([C@@H](C)O)NC(=O)[C@H](Cc2ccccc2)N(C)C(=O)[C@H](c2ccc(OC)cc2)NC1=O (Isobutyryl-T[d(aIle)][Phg(4-OMe)][NMeF][d(aThr)]S([Gly-Ac]); ester 1-C) | inactive | –
31 | C[n+]1cc2cc(C(N)=O)[nH]c3c(=N)c(Cl)c(N)c1c23 | 16.6 µM (active) | –
32 | C/C1=C/[C@@H](C)[C@H](O)[C@@H](O)/C=C/CC/C=C/C(=O)O[C@@H]1[C@H](C)C(=O)CCCC1CC(=O)NC(=O)C1 | 20.9 µM (active) | –
33 | CC(=O)Oc1cc2c(c(OC(C)=O)c1C1CCc3cc(Cl)c(Cl)n31)C(=O)n1c-2cc(Cl)c1Cl (stereo not given) | 10.5 µM (active) | –
34 | COc1ccc2[nH]c3c(c2c1)CCN1C[C@H]2C[C@@H](OC(=O)c4cc(OC)c(OC)c(OC)c4)[C@H](OC)[C@@H](OC)[C@H]2C[C@H]31 | 0.526 µM (active) | –
35 | O[C@H]1c2ccccc2-c2c3c(cc4c2[C@@H]1NCC4)OCO3 | 18.7 µM (active) | –
36 | CC(=O)O[C@H]1c2ccccc2-c2c3c(cc4c2[C@@H]1N(C(C)=O)CC4)OCO3 | inactive | –
37 | C=C[C@](Cl)(CBr)CCC=C(C)C | inactive | –
38 | C=C1CC[C@@H](Br)C(C)(C)[C@]12CC=C(C)C(=O)C2 | inactive | –
39 | COc1cc2c(cc1OC)[C@@H](c1ccc3c(c1)OCO3)C(C)C(C)C2=O (stereo not given in full) | inactive | –
40 | C[C@H]1C=C[C@H]2CCCC[C@@H]2[C@H]1C(=O)[C@H]1CC2=C(C(=O)O)CCN2C1=O | inactive | –
41 | C/C(=C\[C@H](C)C(=O)/C=C/CC1CC(=O)NC(=O)C1)[C@@H]1OC(=O)/C=C/CC/C=C/C[C@@H](O)[C@@H]1C | 0.662 µM (active) | –
42 | CC(C)[C@]12CC[C@@]3(C)[C@H](C)CC[C@H](O)[C@@]3(CC1)c1cc3c(cc12)[nH]c1ccccc13 | inactive | –
43 | C/C=C1/CN2C3CC1C1C=CC(=O)N4c5ccccc5[C@@]3(C[C@@H]2C2=C[C@H]3C5CC6N(CC[C@@]67c6ccccc6N(C2=O)[C@@H]37)C/C5=C/C)[C@H]14 (stereo not given in full) | 10.5 µM (active) | –
44 | CC(C)=CCC[C@]12c3cc4c(cc3CC[C@@]1(C)[C@H](C)CC[C@@H]2O)[nH]c1ccccc14 | inactive | –
45 | Oc1ccc(C2Oc3cc(O)c4c(c3[C@@H]2c2cc(O)cc(O)c2)[C@H]2C(c3ccc(O)cc3)c3c(O)cc5c(c3[C@H]2C4c2ccc(O)cc2)[C@H](c2cc(O)cc(O)c2)C(c2ccc(O)cc2)O5)cc1 (stereo not given in full) | 9.35 µM (active) | –
46 | C=CC(CCCCC)C1C(=O)NC(=O)C1C(=O)C1C2C(C)CC(C(=O)O)CC2CC1(O)C(=O)/C=C/C (stereo not given) | inactive | –
47 | C[C@]12CCC[C@](C)(C(=O)O)[C@@H]1CC[C@@]1(C)c3cocc3CC[C@H]21 | inactive | –
48 | CC(C)C[C@@H]1c2c(O)c(C=O)c(O)c(C=O)c2O[C@]2(C)C=C[C@@H](C(C)C)C[C@H]12 | inactive | –
49 | COc1cc2c(c(O)c1O)C(=O)c1c(coc1C)C2=O | 14.8 µM (active) | –
50 | C/C=C/C1C=CC2CC(C)CC(C)C2C1C(=O)CC(=O)NC(CO)C/C=C/CCCCC (stereo not given) | 1.48 µM (active) | –
